This is a sample that favours compounds with a hit; in the whole collection about 5.8% have one here.
MCF10A rereplic = induces DNA re-replication in MCF 10a normal breast cells; Potency, µM (doses to about 46.1 µM), without a hit: top-dose activity, positive = re-replication, most hits filed as activators; hit rate 2.9% among 350,000; MCF 10A DNA re-replication, Hoechst nuclear intensity, 48 h; note: % of control where 0% means no effect; nearly all actives have a fitted effect of over 50% in size
KB-3-1 tox = KB-3-1 parental cell cytotoxicity; KB-3-1 viability, CellTiter-Glo ATP luminescence, 72 h; hit rate 1.4% among 400,000; Potency, µM (titrated, usually from 46.1 µM), usual class: cytotoxic; note: % is set by controls: 0 for no effect and ±100 for the full control effect; nearly all actives have a fitted effect of over 60% in size
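KB-3-1 cells, DMEM (no phenol red) + 10% FBS; compound by pin transfer, 72 h, 37 °C. Readout: CellTiter-Glo luminescence after 10 min. Data normalized, curve-fitted.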
12-LOX inh = ALOX12 (human) lipoxygenase inhibition | P18054 | purified 12hLO, xylenol orange hydroperoxide absorbance | Potency, µM (titrated, usually from 108 µM), for inactives: at the highest dose activity change, negative = inhibition, hits mostly inhibitors | hit rate 1.1% among 580,000 | AID 1671190; note: % is set by controls: 0 for no effect and ±100 for the full control effect
Target sequence (P18054 whole entry, looked up): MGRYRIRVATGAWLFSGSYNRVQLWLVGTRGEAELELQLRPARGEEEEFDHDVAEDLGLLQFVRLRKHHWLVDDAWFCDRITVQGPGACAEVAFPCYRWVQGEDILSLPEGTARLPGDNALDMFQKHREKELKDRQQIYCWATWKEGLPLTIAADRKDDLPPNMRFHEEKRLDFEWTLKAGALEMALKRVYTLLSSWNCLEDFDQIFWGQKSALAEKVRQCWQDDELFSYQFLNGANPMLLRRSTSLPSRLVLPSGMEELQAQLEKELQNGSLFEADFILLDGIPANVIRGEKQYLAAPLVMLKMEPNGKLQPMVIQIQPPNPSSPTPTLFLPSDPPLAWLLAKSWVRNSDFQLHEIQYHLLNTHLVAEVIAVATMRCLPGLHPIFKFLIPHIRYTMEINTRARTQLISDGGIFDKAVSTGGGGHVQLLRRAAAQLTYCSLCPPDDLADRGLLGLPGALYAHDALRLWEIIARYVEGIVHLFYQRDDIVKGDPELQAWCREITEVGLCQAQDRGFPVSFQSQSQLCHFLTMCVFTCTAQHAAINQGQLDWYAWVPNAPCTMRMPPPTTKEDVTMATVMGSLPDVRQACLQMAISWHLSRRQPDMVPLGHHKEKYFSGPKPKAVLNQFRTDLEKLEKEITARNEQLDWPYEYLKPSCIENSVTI
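Purified human 12hLO at 150 nM in 25 mM Hepes, 0.01% Triton X-100, pH 7.0, preincubated 15 min at room temperature with compound. Reaction started with 40 uM arachidonic acid, 30 min at room temperature. Hydroperoxide measured by Fe-xylenol orange, 573/405 nm absorbance ratio.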
SW480 rereplic = inducers of DNA re-replication in SW480 colon cancer cells | SW480 DNA re-replication, Hoechst DNA content imaging, 48 h | Potency, µM (top dose mostly 46.1 µM), for the others: at the highest dose re-replication activation, most hits filed as activators | hit rate 1.8% among 340,000 | AID 624297; note: % of control where 0% means no effect; nearly all actives have a fitted effect of over 55% in size
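Per well, 250 cells were exposed to pinned compound for 48 hr. Nuclear DNA was visualised with Hoechst (40 min, 37 C) and total object intensity recorded by fluorescence scanning.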
KB-V1 MDR tox = KB-V1 MDR subline cytotoxicity; KB-V1 MDR cells viability, CellTiter-Glo, 72 h; hit rate 3.4% among 400,000; Potency, µM (titrated, usually from 46.1 µM), hits mostly cytotoxic; AID 1347076; note: % is set by controls: 0 for no effect and ±100 for the full control effect; nearly all actives have a fitted effect of over 60% in size
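Drug-selected KB-V1 cells, grown in DMEM lacking phenol red with 10% FBS, receive compound titrations; after three days at 37 degrees C, surviving cell ATP is quantified by CellTiter-Glo luminescence and responses normalized and curve-fitted.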
PINK1 modulator = modulators of PINK1 expression; Potency, µM (top dose mostly 76.6 µM), without a hit: top-dose activation (PINK1 increase), most hits filed as activators; hit rate 0.2% among 410,000; PINK1 immunofluorescence, high-content cytometry, 24 h; active = well fitted activation curve with a large enough effect; inconclusive = small, poorly fitted or top-dose-only effect; cell line not stated here; note: % of control where 0% means no effect; nearly all actives have a fitted effect of over 65% in size
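Measures PINK1 amount and localization on or inside mitochondria by immunofluorescence. Stable cells get compounds at 5 concentrations for 24 hours before fixation and staining; CCCP controls included.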
* = called active by the depositor; i = inactive; ? = inconclusive; . = not tested or not shown; [ ] = dose if it differs, or a comment. Unless noted, calls come from the whole dose curve; as a rule, active = well fitted curve in the direction sought with a large enough effect; inconclusive = small, poorly fitted or top-dose-only effect, or another doubt; inactive = no such curve, though single readings can be large; an effect the other way counts as inactive or inconclusive. Potency is the fitted concentration of half-maximal effect.

SMILES | MCF10A rereplic | KB-3-1 tox | 12-LOX inh | SW480 rereplic | KB-V1 MDR tox | PINK1 modulator
Cc1ccc(NC(=S)NNS(=O)(=O)c2ccc3ccccc3c2)cc1Cl | ? | i | 39.8µM* | 1.6% | i | 1.0%
CC(NC1=CC(=O)c2cccnc2C1=O)C(O)c1ccccc1 (centres undefined) | 3.66µM* | 8.2µM* | ? | 11.6µM* | 14.6µM* | -0.6%
CC1=Nc2cc(C(=O)NCc3ccccc3Cl)ccc2Sc2c(C)ccc(C)c21 | . | 1.03µM* | -1.7% | . | 1.46µM* | 0.9%
COc1ccc(OCC(=O)Nc2ccccc2O)cc1 | 0.0% | i | . | 11.8% | 16.4µM* | 3.3%[38.3 µM]
COc1ccc2cc(C(C)C(=O)Nc3cccc(S(=O)(=O)N(C)C)c3)ccc2c1 (centres undefined) | ? | 20.6µM* | ? | -4.9% | 13µM* | 1.1%
COc1ccc2cc(C(=O)N3CCN4CCS(=O)(=O)N(C5CC5)C(=O)C4C3)[nH]c2c1 (centres undefined) | . | . | -0.5% | . | . | .
O=C(Nc1nc(-c2cccs2)c(-c2cccs2)s1)C1CCCC1 | ? | ? | -28.6% | -8.7% | 20.6µM* | ?
CCc1ccc(S(=O)(=O)N2CC(COC)C3(CCNCC3)C2)cc1 (centres undefined) | . | . | 4.4% | . | . | .
CN1C(=O)C2(CCN(Cc3cccc4ccccc34)C2)c2ccccc21 (centres undefined) | . | . | -10.2%[176 µM] | . | . | .
Cc1nn(C)c(C)c1CNC(=O)c1nn2c(c1Cl)NC(c1cccs1)CC2C(F)(F)F (centres undefined) | -3.1% | ? | 8.1%[57.4 µM] | -3.4% | 9.2µM* | 0.0%[38.3 µM]
COC(=O)c1ccc(COc2ccccc2/C=C(\C#N)C(=O)Nc2ccc(C)cc2C)cc1 | ? | i | -12.0% | 15.4% | ? | 6.6%
O=C1NC(=Nc2ccc(Cl)cc2)SC1Cc1cc(Cl)ccc1Cl (centres undefined) | ? | i | -23.3% | 2.2% | 14.6µM* | ?
C[N+](C)(C)CCOC(c1ccccc1)c1ccccc1 | . | . | -0.2% | . | . | .
Cc1ccc(OCc2n[nH]c(=S)n2N)cc1C | -1.2% | i | ? | -1.6% | i | 0.4%
NC(=Nc1ccccc1)N(c1ccccc1)c1ccccc1 | 11.6µM* | i | 2.7% | ? | i | 2.3%
CCCC(=O)NC(=S)Nc1cccc(Cl)c1N1CCCC1 | 18.4µM* | i | ? | ? | i | 0.9%
CCCC(=O)Nc1c(S(=O)(=O)c2ccc(F)cc2)c(C)c(C)n1CC(C)C | . | . | 21.0% | . | . | .
CCN(CC)S(=O)(=O)c1cc([N+](=O)[O-])ccc1N/N=C/c1cccs1 | . | . | 2.8% | . | . | .
Cc1[nH]c2ccccc2c1/C=C/c1ccnc2ccccc12 | . | 8.2µM* | . | . | 7.31µM* | .
COc1ccc2c(COC(=O)c3ccc(F)cc3)cc(=O)oc2c1 | . | . | -0.8% | . | . | .
O=C(O)C1=C[C@@H](c2ccc(C(F)(F)F)cc2)C[C@@H](OCc2ccc(CO)cc2)O1 | 10.9% | i | -8.3% | -2.4% | 18.4µM* | 7.7%
COc1ccc(-c2noc(CSc3nnc(-c4ccco4)n3C3CCCCC3)n2)cc1OC | . | . | 6.5% | . | . | .
COCCCNC(=S)Nc1cc2oc3ccccc3c2cc1OC | 9.2µM* | ? | 419.0% | 11.6µM* | ? | 2.8%
COc1ccc(N2CCN(C(=O)CNC(=O)Cc3ccc(Cl)cc3)CC2)cc1 | ? | 14.6µM* | 31.6µM* | ? | 10.3µM* | ?
C=CCNC(=O)CCC1NC(=O)N(CCc2c[nH]c3ccc(F)cc23)C1=O (centres undefined) | . | . | -7.9% | . | . | .
CCCCCNCC(=O)Nc1cccc(C(=O)Nc2cccc(C(F)(F)F)c2)c1 | ? | ? | ? | 18.1% | 23.1µM* | -3.4%
Cc1ccc(C)c(NC(=O)c2nn(Cc3ccccc3)c(=O)c3ccccc23)c1 | . | . | 8.8% | . | . | .
